In PubChem BioAssay (Tox21):
Inconclusive results are not listed. Where a call stands in place of a potency, no number is given. The source made the active and inactive calls. The call rests on the fitted dose curve; in most records, active means well fitted cell-killing curve with a large enough effect in the repeat runs; inconclusive means weak or mixed curves, or effect the other way; inactive means no such curve, though single readings can be large or run the other way.

Assay: qHTS assay to identify small molecule antagonists of the thyroid receptor (TR) signaling pathway - cell viability counter screen (AID 743064); further: nearly all actives have a fitted effect of over 50% in size
Settings: GH3.TRE-Luc viability, CellTiter-Fluor, 24 h; series mostly up to 70.3 µM
Description: National Center for Advancing Translational Sciences [NCATS]
NIH Chemical Genomics Center [NCGC]
U.S. Environmental Protection Agency [EPA]
National Institutes of Environmental Health Sciences [NIEHS]
National Toxicology Program [NTP]
U.S. Food and Drug Administration [FDA]
Thyroid receptor (TR), a nuclear hormone receptor, plays an important role in development, proliferation, differentiation, metabolism, brain function, and cardiovascular system. […] To profile the Tox21 10K compound library in TR signaling, a cell-based GH3-TRE-Luc assay (GH3.TRE-Luc cell line, developed by the laboratory of Dr. Albertinka J. Murk, Wageningen University) was used to measure the inhibition of TR. GH3 (rat pituitary tumor) cells stably expressing a TR activity sensor consisting of two TR response elements and a luciferase reporter gene. The cytotoxicity of the Tox21 compound library against the GH3.TRE-Luc cell line was tested in parallel by measuring the cell viability using CellTiter-Fluor assay (Promega, Madison, WI) in the same wells.
Tox21 Assay Protocol Summary:
GH3.TRE-Luc cells were dispensed at 1500 cells/4 uL/well into 1536-well white solid bottom plates using a Multidrop Combi dispenser (Thermo Fisher Scientific Inc., Waltham, MA). After the assay plates were incubated at 37 C for 4 hours, 23 nL of library compound or DMSO controls was transferred to the assay plates by a pintool station (Kalypsys, San Diego, CA), followed by addition of 1 ul of T3 (1 nM, final concentration in the wells) to stimulate TR transactivation. The assay plates were incubated at 37 C for 23.5 h, and then 1 uL of CellTiter-Fluor reagent (Promega, Madision, WI) of measuring cytotoxicity was added to each well using a Bioraptr Flying Reagent Dispenser (FRD) workstation (Beckman Coulter, Indianapolis, IN, USA). The plates were incubated at 37C and 5% CO2 for additional 30 min, and fluorescence intensity was measured by a ViewLux plate reader (PerkinElmer, Shelton, CT).
For CC(O)CCCCn1c(=O)c2c(ncn2C)n(C)c1=O (stereo not given), the Potency was “inactive”.
For CC1(C)S[C@@H]2[C@H](NC(=O)Cc3ccccc3)C(=O)N2[C@H]1C(=O)O (tested in a mixture with another compound), the Potency was “inactive”.
For C=CCCCCCCCCCCCCCC, the Potency was “inactive”.
In the case of COc1ccc2cc(CCC(C)=O)ccc2c1, the Potency is reported as “inactive”.
In the case of C=CCCCCCCCCOC(C)=O, the Potency is reported as “inactive”.
For CC(CN1CC(=O)NC(=O)C1)N1CC(=O)NC(=O)C1 (stereo not given), the Potency was “inactive”.
With N[C@H]1C(O)O[C@H](CO)[C@@H](O)[C@@H]1O (stereo not given in full) the Potency was “inactive”.
With COC(=O)c1ccccc1Cl the Potency was “inactive”.
For Nc1cc(S(=O)(=O)O)ccc1O, the Potency was “inactive”.
With CCCC(=O)C(CC)Sc1ccoc1C (stereo not given) the Potency was “inactive”.
With O=CN1CCCCC1 the Potency was “inactive”.
In the case of CCc1ncc(C)[nH]1, the Potency is reported as “inactive”.
For CCCCCCCCCCCCCCCC(=O)OC, the Potency was “inactive”.
For Cc1ccc(N)nc1, the Potency was “inactive”.
In the case of CCCCN1C(=O)c2ccccc2C1=O, the Potency is reported as “inactive”.
In the case of CCOC(=O)[C@H](CCc1ccccc1)N[C@H]1CS[C@H](c2cccs2)CN(CC(=O)O)C1=O, the Potency is reported as “inactive”.
For CCCC(=O)OC, the Potency was “inactive”.
In the case of CC(CC(=O)Cl)CC(C)(C)C (stereo not given), the Potency is reported as “inactive”.
For CC1(C)CC(N)CC(C)(C)N1, the Potency was “inactive”.
In the case of NC(=O)CC[C@@H](N)C(=O)O, the Potency is reported as “inactive”.
For CC(O)C(CO)C(C)O (stereo not given), the Potency was “inactive”.
In the case of Cc1cc(C)c(C)c(C)c1, the Potency is reported as “inactive”.
In the case of CCOC(=O)CC(C(C)=O)C(C)=O, the Potency is reported as “inactive”.
In the case of COc1ccc(Cl)cc1C, the Potency is reported as “inactive”.
With N#CC1(N)CCCCC1 the Potency was “inactive”.
In the case of C=COCCCCO, the Potency is reported as “inactive”.
For COCCCOc1cc(C[C@@H](C[C@H](N)[C@@H](O)C[C@H](C(=O)NCC(C)(C)C(N)=O)C(C)C)C(C)C)ccc1OC, the Potency was “inactive”.
With O=C(O)/C=C(\CC(=O)O)C(=O)O the Potency was “inactive”.
With CC1=C(O)C(=O)CO1 the Potency was “inactive”.
In the case of O=C(O)COc1ccc2ccccc2c1, the Potency is reported as “inactive”.
In the case of CC(=O)OC1CCC(C(C)(C)C)CC1 (stereo not given), the Potency is reported as “inactive”.
In the case of CC(=O)c1c(C)cc(C(C)(C)C)cc1C, the Potency is reported as “inactive”.
In the case of CC/C=C\CCCCCCCCCCOC(C)=O, the Potency is reported as “inactive”.
For O=S(=O)(O)c1cc(I)c(O)c2ncccc12, the Potency was “inactive”.
In the case of C=CC(C)(CCC=C(C)C)OC(=O)C(C)C (stereo not given), the Potency is reported as “inactive”.
For COC(=O)c1c(C)cc(O)c(C)c1O, the Potency was “inactive”.
For O=C(c1ccccc1)c1cccc(O)c1, the Potency was “inactive”.
For CCCCCCCC(=O)N(C)C, the Potency was “inactive”.
With CCO[Si](CC(C)C)(OCC)OCC the Potency was “inactive”.
For NNC(=O)OCc1ccccc1, the Potency was “inactive”.
